Experimental data taken from the supplement of paper PMC4840960.
± gives the standard deviation of the averaged measurements.

Tested on: E18 rat cortical neuron-glia co-culture
Experiment: fiber score / MBP score (myelination specific beyond OL differentiation) (ratio); higher = more myelination-specific MBP alignment
Details: 1 µM; treatment time: 8 days (DIV5-DIV13)
Procedure, shortened: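 Reported values are fiber score (continuous MBP fiber length per Olig2+ nucleus) divided by MBP score (thresholded MBP area × intensity per Olig2+ nucleus). They come from primary E18 rat cortical co-cultures treated with library compounds at 1 or 5 µM in myelination medium from DIV5 to DIV13, then fixed in 4 % paraformaldehyde, immunostained for MBP and Olig2 with DAPI, and analysed over four 10X fields per well in duplicate wells.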

Compound | fiber score / MBP score
Cn1nnc2c(C(N)=O)ncn2c1=O [Temozolomide] | 0.532
CCCCC(=O)O[C@H]1CC[C@H]2[C@@H]3CCc4cc(O)ccc4[C@H]3CC[C@]12C [Estradiol valerate] | 1.07
CCCSc1ccc2[nH]c(NC(=O)OC)nc2c1 [Albendazole] | 0.797
CC(N)C12CC3CC(CC(C3)C1)C2 (centres undefined) [Rimantadine] | 0.962
Cc1occc(=O)c1O [Maltol] | 0.739
CC1(C)O[C@@H]2C[C@H]3[C@@H]4CCC5=CC(=O)C=C[C@]5(C)[C@@]4(F)[C@@H](O)C[C@]3(C)[C@]2(C(=O)CO)O1 [Triamcinolone Acetonide] | 1.37
CC12CC3CC(C)(C1)CC(N)(C3)C2 [Memantine] | 1.07 ± 0.024
NS(=O)(=O)c1cc2c(cc1C(F)(F)F)NCNS2(=O)=O [Hydroflumethiazide] | 0.948
CCc1cccc2c3c([nH]c12)C(CC)(CC(=O)O)OCC3 (centres undefined) [Etodolac] | 0.706
Cc1ccc(S(=O)(=O)NC(=O)NN2CCCCCC2)cc1 [Tolazamide] | 0.701
C#C[C@]1(O)CC[C@H]2[C@@H]3CCC4=Cc5oncc5C[C@]4(C)[C@H]3CC[C@@]21C [Danazol] | 0.577
O=C(O[C@H]1[C@H](Oc2ccccc2COC(=O)C2(O)C=CCCC2=O)O[C@H](CO)[C@@H](O)[C@@H]1O)c1ccccc1 (some centres undefined) [Tremulacin] | 0.746
Cc1ccc(C)c(OCCCC(C)(C)C(=O)O)c1 [Gemfibrozil] | 0.476
COc1ccc2cc(CCC(C)=O)ccc2c1 [Nabumetone] | 0.801
COC(=O)C1=C(C)NC(C)=C(C(=O)OC)C1c1ccccc1[N+](=O)[O-] [Nifedipine] | 0.768
C[C@H]1C[C@@H]2[C@H]([C@@H](O)C[C@@]3(C)[C@H]2CC[C@]3(O)C(=O)CO)[C@@]2(C)C=CC(=O)C=C12 [Methylprednisolone] | 0.918
Clc1ccc2nsnc2c1NC1=NCCN1 [Tizanidine] | 0.796
CCCc1cc(=O)[nH]c(=S)[nH]1 [Propylthiouracil] | 0.95
Cc1cn([C@H]2C=C[C@@H](CO)O2)c(=O)[nH]c1=O [Stavudine] | 0.646 ± 0.15
CC1(C)O[C@@H]2C[C@H]3[C@@H]4C[C@H](F)C5=CC(=O)C=C[C@]5(C)[C@@]4(F)[C@@H](O)C[C@]3(C)[C@]2(C(=O)CO)O1 [Fluocinolone Acetonide] | 1.4

Compound | fiber score / MBP score
NC1CCN(c2nc3c(cc2F)c(=O)c(C(=O)O)cn3-c2ccc(F)cc2F)C1 (centres undefined) [Tosufloxacin] | 0.855
CCN1CCC[C@H]1CNC(=O)c1c(O)c(Cl)cc(Cl)c1OC [Raclopride] | 1.05
CCOc1ccc2ccccc2c1C(=O)N[C@@H]1C(=O)N2[C@@H]1SC(C)(C)[C@@H]2C(=O)O [Nafcillin] | 1.25
COc1c(N2CCNC(C)C2)c(F)cc2c(=O)c(C(=O)O)cn(C3CC3)c12 (centres undefined) [Gatifloxacin] | 0.508
CC(C)[C@H]1CC[C@H](C(=O)N[C@H](Cc2ccccc2)C(=O)O)CC1 [Nateglinide] | 0.796
O=c1[nH]c(=O)n([C@H]2C[C@H](O)[C@@H](CO)O2)cc1F [Floxuridine] | 1.49
COc1ccccc1OCC(O)CN1CCN(CC(=O)Nc2c(C)cccc2C)CC1 (centres undefined) [Ranolazine] | 0.877
OC(CCN1CCCCC1)(c1ccccc1)C1CCCCC1 (centres undefined) [Trihexyphenidyl] | 0.616
CC(=O)O[C@]1(C(C)=O)CC[C@H]2[C@@H]3C[C@H](C)C4=CC(=O)CC[C@]4(C)[C@H]3CC[C@@]21C [Medroxyprogesterone acetate] | 1.1
CC(=O)Oc1ccccc1C(=O)Nc1ncc([N+](=O)[O-])s1 [Nitazoxanide] | 1.18
C=C[C@H]1CN2CC[C@H]1C[C@H]2[C@H](O)c1ccnc2ccc(OC)cc12 [Quinine] | 0.921
C[C@H]1O[C@@H](O[C@H]2[C@@H](O)C[C@H](O[C@H]3[C@@H](O)C[C@H](O[C@H]4CC[C@@]5(C)[C@H](CC[C@@H]6[C@@H]5C[C@@H](O)[C@]5(C)[C@@H](C7=CC(=O)OC7)CC[C@]65O)C4)O[C@@H]3C)O[C@@H]2C)C[C@H](O)[C@@H]1O [Digoxin] | 1.37
CN(C)CCC=C1c2ccccc2COc2ccccc21 [Doxepin] | 0.859 ± 0.061
C[C@H](N[C@@H](CCc1ccccc1)C(=O)O)C(=O)N1CCC[C@H]1C(=O)O [Enalaprilat] | 0.936
COc1ccc(/C=C/C(=O)Nc2ccccc2C(=O)O)cc1OC [Tranilast] | 0.857
CNC(=N)NCCC[C@H](N)C(=O)O | 0.684
NS(=O)(=O)c1cc2c(cc1C(F)(F)F)NC(Cc1ccccc1)NS2(=O)=O (centres undefined) [Bendroflumethiazide] | 0.474
COCCOC(=O)C1=C(C)NC(C)=C(C(=O)OC(C)C)C1c1cccc([N+](=O)[O-])c1 (centres undefined) [Nimodipine] | 0.486
CC(=O)OCC(=O)[C@@]1(O)CC[C@H]2[C@@H]3CCC4=CC(=O)CC[C@]4(C)[C@H]3C(=O)C[C@@]21C [Cortisone acetate] | 0.82
